Screening results: PubChem BioAssay, National Center for Advancing Translational Sciences (NCATS)
Only some compounds are listed: those with a hit (about 19% of all), similar ones and a draw of the others.
HT1080 IDH1KD tx = toxicity to HT-1080 IDH1 knockdown cells (counter line) | hit rate 2% among 360,000 | Potency, µM (highest dose often 46.1 µM), for the others: top-dose activity, negative = toxicity, most hits filed as cytotoxic | HT-1080 IDH1 knockdown viability, ATP luminescence, 48 h;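 note: potency is the fitted concentration of half-maximal effect; 0% = DMSO wells and -100% = cell-free medium wells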
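Knockdown cells (IDH1KD HT-1080) received compounds 2 h after plating at 750 cells/well and were kept 48 h at 37 °C in 5% FBS RPMI. A CellTiter-Glo luminescence read gave % activity for curve fitting.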
HT1080-NT tox = kills 2HG-producing HT-1080-NT fibrosarcoma cells; Potency, µM (top dose mostly 46.1 µM), inactives show at the highest dose activity, negative = less viability, actives largely listed as cytotoxic; hit rate 1.6% among 360,000; HT-1080-NT fibrosarcoma viability, CellTiter-Glo ATP luminescence, 48 h; AID 686970;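 note: NT is the 2HG producing partner of a matched IDH1 knockdown line; potency is the fitted concentration of half-maximal effect; 0% = DMSO-treated cells and -100% = media-only wells without cells; nearly all actives have a fitted effect of over 55% in size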
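Toxicity toward the 2HG-producing NT line was scored as %Activity, normalised to DMSO and no-cell wells, from CellTiter-Glo luminescence after 48 hours' treatment.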
IL1B secr inh = blocks inflammasome-driven IL-1 beta release; THP-1 LPS/ATP IL-1B secretion, AlphaLISA, 16 h; active compounds read low; activity change, % at 57.5 µM; hit rate 4.7% among 360,000; in the data active = activity change below about -50%; inconclusive = mostly about -30% to -49%
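Secreted IL-1B measured by AlphaLISA bead assay after 16 h compound exposure of THP-1 cells; compounds (final up to 57.5 uM) added 1 h before LPS (250 ng/mL) and ATP (1.25 mM) stimulation; lower signal means less secretion.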
TDP1 cell noCPT = qHTS for Inhibitors of human tyrosyl-DNA phosphodiesterase 1 (TDP1): qHTS in cells in absence of CPT | DT40 Tdp1-/- hTDP1 cells, no CPT, ATP luminescence, 48 h | Potency, µM (titrated, usually from 46.2 µM), without a hit: at the highest dose activity change, negative = growth inhibition, actives largely listed as inhibitors | hit rate 15% among 420,000; note: potency is the fitted concentration of half-maximal effect; nearly all actives have a fitted effect of over 55% in size
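No-CPT arm: Tdp1-/-;hTDP1 DT40 cells (400/well) plus compounds, incubated ≥48 hr at 37 °C. Readout CellTiter-Glo luminescence.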
TDP1 cell CPT = DT40-hTDP1 cell growth loss with CPT; chicken DT40 Tdp1-/-;hTDP1 cells + 20 nM CPT, ATP luminescence, 48 h; Potency, µM (doses to about 46.2 µM), for the others: at the highest dose activity change, negative = growth inhibition, actives largely listed as inhibitors; hit rate 12% among 420,000; AID 686979; note: potency is the fitted concentration of half-maximal effect; nearly all actives have a fitted effect of over 55% in size
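Cell growth measured by CellTiter-Glo luminescence after a minimum 48 h, 37 C compound exposure with 20 nM CPT in Tdp1-knockout DT40 cells stably expressing hTDP1, seeded 400/well; qHTS titration format.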
* hit, by the source's call; u = inconclusive; x = no result given. Unless noted, calls come from the whole dose curve; as a rule, active = well fitted curve in the direction sought with a large enough effect; inconclusive = small, poorly fitted or top-dose-only effect, or another doubt; inactive = no such curve, though single readings can be large; an effect the other way counts as inactive or inconclusive. Unless noted, % is set by controls: 0 for no effect and ±100 for the full control effect.

SMILES	HT1080 IDH1KD tx	HT1080-NT tox	IL1B secr inh	TDP1 cell noCPT	TDP1 cell CPT
Cc1ccc(C)c(N(CC(=O)Nc2ccccc2C(=O)NCc2ccco2)S(=O)(=O)c2ccccc2)c1	-0.3%	-7.4%	-11.5	16.4µM*	u
Cc1ccc(C(=O)N(CCN2CCCCC2)CC2CCCN(C3CCCC3)C2)s1 (centres undefined)	-13.2%	u	0.0	20.6µM*	u
CCCn1cc2c(c1-c1cccc(C)c1)c(=O)n(C)c(=O)n2C	9.7%	8.6%	7.3	u	u
O=C(C[n+]1cc(Br)cc2ccccc21)c1ccccc1	-8.3%	-6.3%	26.1	18.4µM*	18.4µM*
c1ccc(CCc2nc3ccccc3[nH]2)cc1	-1.1%	12.6%	-21.8	u	-23.4%
CC(C)c1nc2sc3c(=S)nc[nH]c3c2c2c1CCC2	-0.3%	-2.1%	41.3	23.1µM*	u
O=C(CC1(O)C(=O)N(Cc2cccc3ccccc23)c2ccccc21)c1cccnc1 (centres undefined)	10µM*	u	30.2	0.82µM*	0.92µM*
COCCN1CCCC(CNCc2cn(C)nc2-c2ccc(Oc3ccccc3)cc2)C1 (centres undefined)	u	u	-51.3*	5.8µM*	18.4µM*
CCOc1ccccc1NC(=O)c1c(NCc2cccs2)sc2c1CCC(C)C2 (centres undefined)	x	x	x	18.4µM*	u
CCN(Cc1ccccc1)C(=O)c1nn(-c2ccc(OC)cc2)c(=O)c2c1c1ccccc1n2C	2.0%	-3.3%	-0.4	23.1µM*	11.6µM*
COCCN(C(=O)CCC(=O)Nc1nccs1)C(C(=O)NCCC(C)C)c1ccc(OC)cc1 (centres undefined)	3.1%	0.6%	14.2	-26.1%	-2.0%
N#Cc1ncc(Br)cn1	14.4%	0.7%	x	-0.7%	1.6%
N#CCC(=O)Nc1ncc(Cc2ccccc2Cl)s1	-29.6%	-6.8%	-5.8	-20.0%	-10.8%
CCOc1ccc(NC(=O)c2cc(=O)c3ccc(C)c(C)c3o2)cc1	x	x	x	9.2µM*	u
COc1ccc(N(Cc2nnc3n2CCCCC3)C(=O)Nc2ccc(Cl)cc2)cc1Cl	x	x	x	-7.5%	5.9%
COc1ccc(N=C2SC(CC(=O)Nc3cccc(Cl)c3)C(=O)N2Cc2ccco2)cc1 (centres undefined)	16.4µM*	u	u	u	u
O=[N+]([O-])c1ccc(Br)c(CN2CCN(c3ncc(Cc4ccccc4)cn3)CC2)c1	-19.8%	-9.5%	59.6	20.6µM*	u
COc1ccccc1CN(C)C(=O)CSCC(=O)Nc1ccccc1F	17.2%	2.0%	3.6	-29.0%	-25.0%
Cc1nc(CCNC(=O)c2cccs2)cs1	3.6%	14.4%	-15.9	-1.5%	0.3%
COC(=O)c1ccc(OCC(O)CN2C(=O)c3ccccc3C2=O)cc1 (centres undefined)	25.1%	9.0%	-3.2	2.9%	8.2%
Cc1ccc(C(=O)/C=C/c2ccc3ncccc3c2)cc1	-23.7%	-13.4%	-58.0*	29.1µM*	18.4µM*
Cc1cccc(NC(=O)COc2ccc(-c3nn(C)c(=O)c4ccccc34)cc2)c1	-20.5%	-0.2%	-52.1*	16.4µM*	11.6µM*
COc1ccc(NC(=S)Nn2cnnc2)c(OC)c1	16.5%	5.3%	13.9	-6.2%	-4.5%
Clc1cccc(Nc2ncnc3ccc(Br)cc23)c1	u	7.94µM*	-57.8*	u	25.9µM*
CSCCC(NC=O)C(=O)NC(C)C(=O)O (centres undefined)	6.6%	-0.9%	-22.4	0.651µM*	2.91µM*
SMILES	HT1080 IDH1KD tx	HT1080-NT tox	IL1B secr inh	TDP1 cell noCPT	TDP1 cell CPT
C=C[C@@H]1c2cccc(C)c2N(S(=O)(=O)c2ccc(C)cc2)[C@H](c2ccccc2)C1(C#N)S(=O)(=O)c1ccccc1 (some centres undefined)	-7.3%	-10.0%	34.9	20.6µM*	u
CC(C)CCNC(=O)Cn1cc2c(n1)CCCCC2	5.5%	2.4%	18.8	-20.3%	-8.5%
C=CCN1C(=O)C(CC(=O)Nc2ccc(OC)cc2)SC1=Nc1ccc(S(N)(=O)=O)cc1 (centres undefined)	13.8%	12.4%	6.4	2.7%	24.2%
O=c1c(-c2cc(-c3ccccc3)nc3c2COc2ccccc2-3)coc2ccc(Cl)cc12	x	x	x	-0.5%	-3.6%
CN[C@H]1CCc2cc(OC)c(OC)c(OC)c2-c2ccc(OC)c(=O)cc21	12.4%	-0.1%	33.1	0.13µM*	0.0206µM*
CC(=O)Nc1ccn(C2COC(COC(=O)c3ccccc3)O2)c(=O)n1 (centres undefined)	x	x	x	1.5µM*	0.841µM*
CCOCCn1c(=NC(=O)c2ccc(S(=O)(=O)N3CCOCC3)cc2)sc2cc(S(N)(=O)=O)ccc21	-10.8%	-0.3%	43.0	u	u
Cc1ccc(Oc2nc3ccccn3c(=O)c2/C=C(\C#N)C(=O)Nc2c(C)n(C)n(-c3ccccc3)c2=O)c(C)c1	0.0%	-13.1%	0.0	13µM*	u
CN(C)c1ccc(C(=O)/C=C/c2ccc(Br)cc2)cc1	-3.0%	0.1%	-22.8	u	-19.1%
Nc1nc2nccc(-c3cccnc3)n2n1	-20.0%	-11.7%	-3.7	-44.4%	3.9%
NC1=NC[C@@H](Cc2ccc(O)cc2)N1CCC12CC3CC(CC(C3)C1)C2	-10.2%	-7.5%	-6.3	20.6µM*	20.6µM*
Cc1cccc(-c2nc(CN3CCN(Cc4cccc(F)c4)CC3)c(C)o2)c1	9.4%	5.9%	22.1	u	u
COc1ccc2c(c1)c(C(C)=O)c(C)n2C	8.8%	21.4%	-7.7	u	6.7%
COc1ccc(CCN(C(=O)C(F)(F)F)C(C(=O)NC2CCCCC2)c2ccc(C)s2)cc1OC (centres undefined)	10.9%	8.0%	4.0	9.2µM*	11.6µM*
O=Nc1c(O)n(Cc2ccc(Cl)c(Cl)c2)c2ccccc12	u	-25.3%	-58.9*	u	u
COc1ccccc1CNC(=O)C1CCCN(S(=O)(=O)c2ccc3c(c2)C(C)(C)C(=O)N3C)C1 (centres undefined)	-8.8%	0.0%	3.7	14.6µM*	u
Cn1c(NCC(O)c2ccccc2)nc2c1c(=O)n(Cc1ccc(Cl)c(Cl)c1)c(=O)n2C (centres undefined)	18.4µM*	20.6µM*	-66.5*	20.6µM*	20.6µM*
Cc1cc(C)c2c(=O)cc(C(=O)Nc3c(C)n(C)n(-c4ccccc4)c3=O)oc2c1	x	x	x	-22.2%	5.5%
